{"source": "PubChem BioAssay AID1345085", "about": "(National Center for Advancing Translational Sciences (NCATS), 2018)", "test_system": "Jar", "experiment": "Confirmatory qHTS for gynecologic anti-cancer compounds from libraries of approved drugs and bioactive compounds; also: nearly all actives have a fitted effect of over 55% in size", "settings": "gynecologic cancer cell panel viability, ATPlite luminescence, 48 h; series mostly up to 57.6 µM", "in_short": "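ATP-based luminescent viability (ATPlite) after 48 h drug treatment at 37 °C, 5% CO2, across 57.5 uM–0.977 nM in 1:3 steps. Cells seeded at 1,000 per well 16 h beforehand; IC50 values computed, HEK 293T as selectivity control.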", "note": "Results filed as inconclusive are left out. Where a call stands in place of a potency, no number is given. The source made the active and inactive calls. Calls follow the shape of the dose curve; as a rule, active = well fitted cell-killing curve with a large enough effect; inconclusive = small, poorly fitted or top-dose-only effect, or effect the other way; inactive = no such curve, though single readings can be large or run the other way. Potency is read from the fitted curve at half-maximal effect."}
{"smiles": "C[C@]12CCC(=O)C=C1CC[C@@H]1[C@@H]2[C@@H](O)C[C@@]2(C)[C@H]1CC[C@]2(O)C(=O)CO", "values": [{"measurement": "Potency", "value": "inactive"}]}
{"smiles": "CCN(CC)CCCC(C)Nc1ccnc2cc(Cl)ccc12", "note": "(configuration not stated)", "values": [{"measurement": "Potency", "value": "inactive"}]}
{"smiles": "Cc1cc(SCc2sc(-c3ccc(C(F)(F)F)cc3)nc2C)ccc1OCC(=O)O", "values": [{"measurement": "Potency", "value": "inactive"}]}
{"smiles": "COc1cc(N2CCC(N3CCN(C)CC3)CC2)ccc1Nc1ncnc(Nc2ccccc2S(=O)(=O)C(C)C)n1", "values": [{"measurement": "Potency", "value": "inactive"}]}
{"smiles": "CC(C)Oc1ccc(C(=O)NC(CNC(=O)CN(C)C)Cc2ccc(-c3cn4cccc(C(C)O)c4n3)cc2)cc1Cl", "note": "(configuration not stated)", "values": [{"measurement": "Potency", "value": "0.172 µM (active)"}]}
{"smiles": "CC(C)(C(=O)NCC(F)(F)C(F)(F)F)C(=O)NC1C(=O)Nc2ccccc2-c2ccccc21", "note": "(configuration not stated)", "values": [{"measurement": "Potency", "value": "inactive"}]}
{"smiles": "CN[C@@H](C)C(=O)N[C@H]1CN(C(=O)CC(C)C)CC[C@H]2CC[C@@H](C(=O)NC(c3ccccc3)c3ccccc3)N2C1=O", "values": [{"measurement": "Potency", "value": "inactive"}]}
{"smiles": "CO[C@@]12[C@H](COC(N)=O)C3=C(C(=O)C(C)=C(N)C3=O)N1C[C@@H]1N[C@@H]12", "values": [{"measurement": "Potency", "value": "inactive"}]}
{"smiles": "Cc1ccc(C(=O)Nc2ccc(CN3CCN(C)CC3)c(C(F)(F)F)c2)cc1C#Cc1cnc2[nH]ncc2c1", "values": [{"measurement": "Potency", "value": "inactive"}]}
{"smiles": "CN(C)CCC(CSc1ccccc1)Nc1ccc(S(=O)(=O)NC(=O)c2ccc(N3CCN(Cc4ccccc4-c4ccc(Cl)cc4)CC3)cc2)cc1[N+](=O)[O-]", "note": "(configuration not stated)", "values": [{"measurement": "Potency", "value": "8.63 µM (active)"}]}
{"smiles": "Cc1nc(Nc2ncc(C(=O)Nc3c(C)cccc3Cl)s2)cc(N2CCN(CCO)CC2)n1", "values": [{"measurement": "Potency", "value": "21.7 µM (active)"}]}
{"smiles": "Fc1cc(-c2cccc3ncc(-c4cnn(C5CCNCC5)c4)nc23)cc(F)c1CN1CCOCC1", "values": [{"measurement": "Potency", "value": "34.3 µM (active)"}]}
